According to PubChem BioAssay (Tox21):
Inconclusive results are not listed. A call without a number means that no potency is given here. Active and inactive are the calls of the source. Calls come from the whole dose curve; as a rule, active = well fitted activation curve with a large enough effect in the repeat runs; inconclusive = weak or mixed curves, or effect the other way; inactive = no such curve, though single readings can be large or run the other way.

Experiment: qHTS assay to identify small molecule agonists of the estrogen related receptor signaling pathway with the pleiotropic PPARgamma coactivator (PGC) from Tox21 10K library (AID 1224842); note: nearly all actives have a fitted effect of over 15% in size
Details: PGC/ERR reporter cell line, luciferase ONE-Glo, 18 h; series mostly up to 92.4 µM
Text: National Center for Advancing Translational Sciences [NCATS] NIH Chemical Genomics Center [NCGC] U.S. Environmental Protection Agency [EPA] National Institutes of Environmental Health Sciences [NIEHS] National Toxicology Program [NTP] Assay overview: Estrogen related receptors (ERRs), the first orphan nuclear receptors discovered, play an important role in the control of cellular energy metabolism. ERRs are required for high-energy production in response to the environmental challenges. The pleiotropic PPARgamma coactivator (PGC) is a major partner of ERR and a key regulator in energy homeostasis. Together they have been implicated in the etiology of metabolic disorders such as Type 2 diabetes and metabolic syndrome. ERR-alpha was also identified as an adverse marker for breast cancer progression; ERR-alpha-positive tumors have a poor prognosis. To screen and to identify environmental compounds that perturb the PGC/ERR signaling pathways could provide valuable information for potential therapeutic or preventive measures in the treatment of metabolic disease. For identifying PGC/ERR agonists, PGC/ERR cell line (provided by NTP) has been used to screen Tox21 10K library.
Assay Protocol Summary: The PGC/ERR cells were dispensed at 2,000 cells/5 ul/well in 1536-well white plates using a Multidrop dispenser. After the assay plates were incubated at a 37 C/5% CO2 incubator for 6 hours, 23 nL of compounds dissolved in DMSO, positive and negative controls or DMSO only was transferred to the assay plate by a pin tool. The plates were incubated at 37 C for 18 hours. 4 ul/well of One-Glo reagent was added into the assay plates using a Flying Reagent Dispenser. After 30-minute incubation at room temperature, the luminescence intensity in the plates was measured using a ViewLux plate reader.
Potency is the fitted concentration of half-maximal effect.

| SMILES | Potency |
| --- | --- |
| CCCCC(CC)COP(=O)(O)OCC(CC)CCCC (stereo not given) | inactive |
| CN(C)c1ccc(C2(c3ccc(N(C)C)cc3)OC(=O)c3cc(N(C)C)ccc32)cc1 | inactive |
| CC1=C(C(=O)OC(C)C)C(c2cccc([N+](=O)[O-])c2)C(C(=O)OC2CN(C(c3ccccc3)c3ccccc3)C2)=C(N)N1 (stereo not given) | inactive |
| C1CCCC1 | inactive |
| NC(=O)N1C(=O)C(C(=O)c2cc(Cl)cs2)c2cc(F)c(Cl)cc21 (stereo not given) | inactive |
| CC/C(=C(\c1ccc(O)cc1)c1ccc(OCCN(C)C)cc1)c1ccccc1 | inactive |
| CCCC(=O)OC[C@@H](OC(=O)CCC)[C@@H](OC(=O)CCC)[C@H](Cn1c2nc(=O)[nH]c(=O)c-2nc2cc(C)c(C)cc21)OC(=O)CCC | inactive |
| O=C(OCC1CO1)C1CCCCC1C(=O)OCC1CO1 (stereo not given) | inactive |
| Clc1ccccc1C(c1ccccc1)(c1ccccc1)n1ccnc1 | inactive |
| OCCN1CCN(CC/C=C2/c3ccccc3Sc3ccc(C(F)(F)F)cc32)CC1 | inactive |
| Cc1cc(=O)oc2cc(N(C)C)ccc12 | inactive |
| Cc1cc(O)c(C(C)(C)C)cc1Sc1cc(C(C)(C)C)c(O)cc1C | inactive |
| CCCN(CCC)c1c([N+](=O)[O-])cc(C(F)(F)F)c(N)c1[N+](=O)[O-] | inactive |
| Nc1ccccc1O | inactive |
| O=S1(=O)CC(Cl)(Cl)C(Cl)(Cl)C1 | inactive |
| CC[C@@]1(O)C(=O)OCc2c1cc1n(c2=O)Cc2c-1nc1ccccc1c2/C=N/OC(C)(C)C | inactive |
| NNc1nc(-c2ccc(N)cc2)cs1 | inactive |
| CCc1cc(SCc2sc(-c3ccc(C(F)(F)F)cc3)nc2CN2CCN(c3ccc(OC)cc3)CC2)ccc1OCC(=O)O | inactive |
| Nc1nc2ccccc2n1Cc1ccc(F)cc1 | inactive |
| CCCCCCCC/C=C/CCCCCCCC1=NCCN1CCO | inactive |

| SMILES | Potency |
| --- | --- |
| COc1cc(-c2ccc(N=C=O)c(OC)c2)ccc1N=C=O | inactive |
| N#CC1(c2ccc(F)cc2)CCC(=O)CC1 | inactive |
| CCCCN1C(=O)[C@@H]([C@H](O)C2CCCCC2)NC(=O)C12CCN(Cc1ccc(Oc3ccc(C(=O)O)cc3)cc1)CC2 | inactive |
| COCCCC/C(=N\OCCN)c1ccc(C(F)(F)F)cc1 | inactive |
| COC(=O)C1=C(C)NC(C)=C(C(=O)OCC(C)C)C1c1ccccc1[N+](=O)[O-] (stereo not given) | inactive |
| O=C(NO)C1(NS(=O)(=O)c2ccc(Oc3ccc(F)cc3)cc2)CCOCC1 | inactive |
| CCCCCOc1ccccc1/C(=C\SC)n1ccnc1 | inactive |
| CCCCCCCCCCCCc1ccc(O)cc1 | inactive |
| NNc1nc(-c2ccc([N+](=O)[O-])cc2)cs1 | inactive |
| [Cl][Au]([Cl])[Cl] | inactive |
| CC1(C)CCC(C)(C)c2cc(C(=O)Nc3ccc(C(=O)O)cc3)ccc21 | inactive |
| Clc1ccc2cc3ccccc3cc2c1 | 68.5 µM (active) |
| NNc1nc(-c2ccccc2)cs1 | inactive |
| C/C=C(\C)C(=O)OCc1ccccc1 | inactive |
| CCCCCCCCCCCCCCCC[N+](C)(C)CCN(Cc1ccc(OC)cc1)c1ncccn1 | inactive |
| O=C(OCC(COC(=O)c1ccccc1)(COC(=O)c1ccccc1)COC(=O)c1ccccc1)c1ccccc1 | inactive |
| O=C(N/N=C/c1ccccc1O)c1ccncc1 | inactive |
| CCCCN(CCCC)c1ccc(C(=O)c2ccccc2C(=O)O)c(O)c1 | inactive |
| Fc1ccc(C(c2ccc(F)cc2)N2CCN(C/C=C/c3ccccc3)CC2)cc1 | inactive |
| ON=C1CCCC1 | inactive |
